Results filed as inconclusive are left out. Active and inactive are the calls of the source. The calls were made as follows, unless noted: active = hit-call score of the fitted dose curve at least 0.9, where 1 is the maximum; inactive = score below 0.9.
The compounds below were run on Monokine induced gamma interferon (MIG), CXCL9 (gene 4283) (assay: BSK_3C_MIG: BioMAP Diversity Plus: 3C Assay for Monokine induced gamma interferon (MIG) Biomarker Activity (AID 2283021;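 as to AC50: MIG protein level measured by immunoassay in the treated endothelial cultures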)). Details: primary human endothelial cells (HUVEC); actives raise or lower the signal.
In short: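 Primary human umbilical vein endothelial cells in the 3C system were exposed to chemical for 24 h, after which MIG was quantified by ELISA. Activity was fitted bidirectionally against DMSO as negative control and baseline.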

AC50, active:
COc1cccc(-c2ccc(/C=C\CN3CCCCCC3)cc2Cl)c1 34.3 µM
On1ccccc1=S 32 µM
O=C(CCCCCCCCc1cccnc1)N1CCC(C=C(c2ccccc2)c2ccccc2)CC1 14.2 µM
CCOc1cccc(-n2cc(C(=O)N3CCN(c4cc(C(=O)O)c5ccccc5c4)CC3)nc2-c2ccc(C)cc2)c1 35.5 µM
CCCCCCc1ccc(O)cc1O 3.97 µM

outcome, inactive:
O=C1CCC(N2C(=O)c3ccccc3C2=O)C(=O)N1 (stereo unspecified)
O=C1OC(=O)C2C3C=CC(C3)C12 (stereo unspecified)
CCOCCOCCOCCO
CC(=O)OCCC(C)C
CC1(C)C(=O)N(Br)C(=O)N1Br
COCCOc1cc2cc(C(=O)NC3CCN(C(C)C)CC3)n(CC(=O)Nc3ccc(Cl)cn3)c2cn1
CC(=O)OC[C@H]1O[C@@](COC(C)=O)(O[C@H]2O[C@H](COC(C)=O)[C@@H](OC(C)=O)[C@H](OC(C)=O)[C@H]2OC(C)=O)[C@@H](OC(C)=O)[C@@H]1OC(C)=O
CC[C@H](C)C(=O)O[C@H]1C[C@@H](C)C=C2C=C[C@H](C)[C@H](CC[C@@H]3C[C@@H](O)CC(=O)O3)[C@H]21
O=c1n(CC2CO2)c(=O)n(CC2CO2)c(=O)n1CC1CO1 (stereo unspecified)
COC(=O)CC(=O)OC
CCCCCCCCCCCCCCCO
CC(C)=CCC/C(C)=C\CO
C=CC(=C)CCC=C(C)C
CC1=CC(=O)CC(C)(C)C1
CC(C)CC(C)(O)C#CC(C)(O)CC(C)C (stereo unspecified)
Cc1ccc(O)cc1
CCCC(=O)OCC
Cn1c(=O)cc(Oc2ccc(F)cc2F)c2cnc(NCC(C)(C)O)nc21
CN(C)c1ccc(N=NS(=O)(=O)O)cc1
CCC(C)(C)C(=O)O[C@H]1C[C@@H](C)C=C2C=C[C@H](C)[C@H](CC[C@@H]3C[C@@H](O)CC(=O)O3)[C@H]21
Nc1nc2ncc(CNc3ccc(C(=O)N[C@@H](CCC(=O)O)C(=O)O)cc3)nc2c(=O)[nH]1
Fc1ccccc1[C@@H](F)COC1CCC(Nc2ncnc3[nH]ncc23)CC1 (stereo partly specified)
O=C(O)c1cc(N=Nc2ccc(S(=O)(=O)Nc3ccccn3)cc2)ccc1O
CCn1nc(Cc2ccccc2)cc1C1CCN(C[C@H]2C[C@H](N(C)[C@@H](C(=O)O)C(C)C)C[C@@H]2c2cccc(F)c2)CC1
Cn1c(=O)c2c(ncn2C)n(C)c1=O

What follows are compounds tested against human Vitamin D Receptor (VDR), VDR (gene 7421) (UniProt P11473) (assay: ATG_VDR_TRANS: Attagene TRANS-FACTORIAL HepG2 Assay for human Vitamin D Receptor (VDR) (AID 2283022; active = hit-call score of the fitted dose curve at least 0.9, where 1 is the maximum)). Details: not given.
human Vitamin D Receptor (VDR), VDR (gene 7421), sequence (P11473 whole entry, looked up): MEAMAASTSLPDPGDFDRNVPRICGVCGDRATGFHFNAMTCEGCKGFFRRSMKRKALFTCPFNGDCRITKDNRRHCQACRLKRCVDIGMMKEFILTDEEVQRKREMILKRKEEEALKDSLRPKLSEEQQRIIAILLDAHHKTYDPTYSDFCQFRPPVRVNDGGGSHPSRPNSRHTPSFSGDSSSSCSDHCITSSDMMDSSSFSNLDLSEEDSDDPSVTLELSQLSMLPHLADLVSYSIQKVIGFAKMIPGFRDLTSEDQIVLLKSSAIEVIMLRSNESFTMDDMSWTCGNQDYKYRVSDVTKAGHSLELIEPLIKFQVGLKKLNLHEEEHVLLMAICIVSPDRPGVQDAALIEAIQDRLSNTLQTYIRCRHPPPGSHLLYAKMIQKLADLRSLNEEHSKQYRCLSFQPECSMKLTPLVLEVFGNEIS
In short: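 Multiplexed TRANS reporter in HepG2; 24 h treatment; reporter mRNA by RT-PCR plus capillary electrophoresis; upregulation scored relative to DMSO.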

outcome, inactive:
COc1cccc(-c2ccc(/C=C\CN3CCCCCC3)cc2Cl)c1
On1ccccc1=S
O=C1OC(=O)C2C3C=CC(C3)C12 (stereo unspecified)
CCOCCOCCOCCO
CC1(C)C(=O)N(Br)C(=O)N1Br
CC(=O)OC[C@H]1O[C@@](COC(C)=O)(O[C@H]2O[C@H](COC(C)=O)[C@@H](OC(C)=O)[C@H](OC(C)=O)[C@H]2OC(C)=O)[C@@H](OC(C)=O)[C@@H]1OC(C)=O
CC[C@H](C)C(=O)O[C@H]1C[C@@H](C)C=C2C=C[C@H](C)[C@H](CC[C@@H]3C[C@@H](O)CC(=O)O3)[C@H]21
O=c1n(CC2CO2)c(=O)n(CC2CO2)c(=O)n1CC1CO1 (stereo unspecified)
COC(=O)CC(=O)OC
CCCCCCCCCCCCCCCO
CC(C)=CCC/C(C)=C\CO
C=CC(=C)CCC=C(C)C
CCOc1cccc(-n2cc(C(=O)N3CCN(c4cc(C(=O)O)c5ccccc5c4)CC3)nc2-c2ccc(C)cc2)c1
CCCC(=O)OCC
Cn1c(=O)cc(Oc2ccc(F)cc2F)c2cnc(NCC(C)(C)O)nc21
CCCCCCc1ccc(O)cc1O
CN(C)c1ccc(N=NS(=O)(=O)O)cc1
Nc1nc2ncc(CNc3ccc(C(=O)N[C@@H](CCC(=O)O)C(=O)O)cc3)nc2c(=O)[nH]1
Fc1ccccc1[C@@H](F)COC1CCC(Nc2ncnc3[nH]ncc23)CC1 (stereo partly specified)
CCn1nc(Cc2ccccc2)cc1C1CCN(C[C@H]2C[C@H](N(C)[C@@H](C(=O)O)C(C)C)C[C@@H]2c2cccc(F)c2)CC1

AC50, active:
O=C(CCCCCCCCc1cccnc1)N1CCC(C=C(c2ccccc2)c2ccccc2)CC1 100 µM
